Measurements taken from PubChem BioAssay.

Target: Follistatin-related protein 3 (Homo sapiens) (UniProt O95633)
Assay: compounds binding follistatin-related protein 3 – biochemical, small-molecule microarray, 635 nm fluorescence, primary screen (AID 1105);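 further: score merges emission near 667 nm and signal to noise per printed spot across three slides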
Settings: FSTL3 binding, higher = more signal

Chain of Follistatin-related protein 3 (Homo sapiens) (O95633 whole entry, looked up): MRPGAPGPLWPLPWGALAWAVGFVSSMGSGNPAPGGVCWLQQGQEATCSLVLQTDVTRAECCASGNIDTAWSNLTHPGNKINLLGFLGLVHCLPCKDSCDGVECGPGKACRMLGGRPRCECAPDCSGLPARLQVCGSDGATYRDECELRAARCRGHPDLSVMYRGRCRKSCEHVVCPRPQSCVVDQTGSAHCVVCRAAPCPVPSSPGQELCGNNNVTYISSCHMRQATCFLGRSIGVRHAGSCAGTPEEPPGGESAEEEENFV

Compound | composite z-score
COC(=O)C(CC#Cc1ccc2c(c1)[C@]1(C(=O)N2)[C@H](c2ccc(O)cc2)N2[C@H](c3ccccc3)[C@H](c3ccccc3)OC(=O)[C@H]2[C@@H]1C(N)=O)C(=O)OC | -1.89
O=C1C2C=CC(C(O)c3ccc(Br)cc3)N(Nc3ccccc3)C2C(=O)N1c1ccccc1 (centres undefined) | 0.429
O=C(O)[C@@]1(Cc2ccccc2)COC(c2ccc(OCCCO)cc2)=N1 | -1.14
COC(=O)c1ccc(OC)c(/C=C\CC(CCc2ccccc2)OC(=O)c2ccncc2)c1 (centres undefined) | 1.37
COC(=O)[C@@]1(Cc2ccc(OC)cc2)[C@H]2c3cc(C(=O)N4CCCC4)n(CCc4ccc(O)c(OC)c4)c3C[C@H]2CN1C(=O)c1ccccc1 | -0.892
C[N+](C)(C)CCCC[C@@H]1NC(=O)[C@H]2C[C@@H](C(=O)NCCCCCCN)[C@@H](c3cccc(OCCO)c3)N2C1=O | 1.28
COC(=O)[C@]1(Cc2ccccc2N=[N+]=[N-])N=C(c2ccc(OCCCO)cc2)O[C@@H]1c1ccccc1 | -0.105
CC(C)N1C(=O)c2ccccc2[C@](C)(C(=O)O)[C@@H]1c1ccc(CO)cc1 | -0.638
COc1ccc(C(=O)Nc2ccc3c(c2)[C@]2(O[C@@H](CCO)[C@H]([Si](C)(C)c4ccc(OC)cc4)[C@H]2C)C(=O)N3Cc2ccccc2)cc1 | 0.393

Target: Dickkopf-related protein 1 (Homo sapiens) (UniProt O94907)
Sequence (O94907 whole entry, looked up): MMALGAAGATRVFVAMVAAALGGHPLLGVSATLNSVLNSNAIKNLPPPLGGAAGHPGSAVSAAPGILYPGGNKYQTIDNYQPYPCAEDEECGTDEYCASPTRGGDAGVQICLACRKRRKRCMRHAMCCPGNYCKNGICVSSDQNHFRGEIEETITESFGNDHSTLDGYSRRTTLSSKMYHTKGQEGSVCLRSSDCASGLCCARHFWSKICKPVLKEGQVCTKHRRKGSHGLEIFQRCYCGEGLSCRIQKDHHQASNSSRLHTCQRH
Assay: small molecules binding DKK1 protein – biochemical, small-molecule microarray, 635 nm fluorescence scan, primary screen (AID 1106);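 further: score merges emission near 667 nm with signal to noise over three replicate slides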
Settings: higher = more signal

Compound | composite z-score
CCOC(=O)C[C@H]1[C@H](OC(=O)c2ccccc2-c2ccccc2)[C@@H](NC(=O)c2ccccc2)c2cc(OCCCO)ccc2N1C(=O)Cc1ccc(OC)cc1 | -0.0633
C=CCC(OC(C)=O)[C@@H]1[C@@H](N(Cc2ccc(-c3cccc(C(F)(F)F)c3)o2)C(=O)c2cccc3ccccc23)c2cc(OCCCO)ccc2N1C(=O)c1ccc(-c2ccccc2)cc1 (some centres undefined) | 0.518
C[C@H]1ON(c2ccccc2)[C@@H](c2ccccc2)[C@@H]1C(=O)N1C(=O)OC[C@@H]1c1ccccc1 | 0.289
COCCOC(=O)N1C(=O)[C@@]2(c3cc(C#CCNC(N)=O)ccc31)[C@H](C(N)=O)[C@H]1C(=O)O[C@H](c3ccccc3)[C@H](c3ccccc3)N1[C@@H]2c1ccc(OCCO)cc1 | 0.825
CCCC=C(CCC)[C@@H](NS(=O)(=O)c1cccc2cccnc12)c1ccc(C(=O)OC)cc1 | 0.726
CCOC(=O)C1=CC[C@@H](c2ccccc2)N(S(=O)(=O)c2ccc(C)cc2)[C@H]1C=C(C)C | 0.226
C#CCNS(=O)(=O)N(C)C | 0.216
O=C1O[C@H](c2ccccc2)[C@H](c2ccccc2)N2[C@H]1[C@@H](C(=O)N1CCN(c3ncccn3)CC1)[C@]1(C(=O)Nc3ccc(C#CCCO)cc31)[C@H]2c1ccc(OCCO)cc1 | 0.949
COCCOC(=O)N1C(=O)[C@@]2(c3cc(C#CC4(O)CCCCCC4)ccc31)[C@H](C(=O)N1CCN(c3ncccn3)CC1)[C@H]1C(=O)O[C@H](c3ccccc3)[C@H](c3ccccc3)N1[C@@H]2c1ccc(O)cc1 | 0.0884
Cc1cc(C)c(C(O)C2C=CC3C(=O)N(c4ccccc4)C(=O)C3N2Nc2ccc([N+](=O)[O-])cc2)c(C)c1 (centres undefined) | 0.275
Cc1ccc(S[C@]2(C(=O)O)CC(=O)N(C3CCCCC3)[C@@H]2c2ccc(CO)cc2)cc1 | 0.234
CCOc1cc(C(O)C2C=CC3C(=O)NC(=O)C3N2Nc2ccccn2)ccc1O (centres undefined) | 0.107
CC(=O)NCCCC[C@@H]1NC(=O)[C@@H]2C[C@H](C(=O)NCCCC[N+](C)(C)C)[C@H](c3cccc(OCCO)c3)N2C1=O | 0.232
COc1ccc([Si](C)(C)[C@@H]2[C@@H](CC(=O)N(CCO)Cc3ccccc3)O[C@]3(C(=O)N(Cc4ccc(N5CCOC5=O)cc4)c4ccccc43)[C@H]2C)cc1 | 0.71
COC(=O)[C@]1(Cc2ccccc2CN=[N+]=[N-])N=C(c2ccc(OCCCO)cc2)O[C@@H]1c1ccccc1CN=[N+]=[N-] | 0.127
CN(C)C(=O)[C@]1(Cc2ccccc2N=[N+]=[N-])N=C(c2ccc(OCCCO)cc2)O[C@@H]1c1ccccc1CN=[N+]=[N-] | 0.825
CC(C)(C)OC(=O)CC[C@@]1(C(=O)N2CCCCC2)N=C(c2ccc(OCCCO)cc2)O[C@@H]1c1ccccc1CN=[N+]=[N-] | -0.0065
CCN(CC)c1ccc(N2CC=CC34O[C@@H]5/C=C\CCCOC(=O)C5[C@H]3C(=O)N(CCCCCO)[C@@H]4C2=O)cc1 (some centres undefined) | -1.01

Compound | composite z-score
[N-]=[N+]=Nc1ccccc1C[C@]1(C(=O)NCCN2CCOCC2)N=C(c2ccc(OCCCO)cc2)O[C@H]1c1ccccc1N=[N+]=[N-] | 0.418
COC(=O)[C@]1(Cc2ccccc2CN=[N+]=[N-])N=C(c2ccc(OCCCO)cc2)O[C@@H]1c1ccccc1 | -1
COCCOC(=O)N1C(=O)[C@@]2(c3cc(C#Cc4ccc(OC)cc4)ccc31)[C@H](C(=O)N1CCc3cc(OC)c(OC)cc3C1)[C@H]1C(=O)O[C@H](c3ccccc3)[C@H](c3ccccc3)N1[C@@H]2c1ccc(O)cc1 | 0.644
COCCOC(=O)N1C(=O)[C@@]2(c3cc(C#CCCO)ccc31)[C@H](C(=O)NC[C@H](O)c1ccccc1)[C@H]1C(=O)O[C@H](c3ccccc3)[C@H](c3ccccc3)N1[C@@H]2c1ccccc1OCCO | 1.06
COc1ccccc1CN1C(=O)c2ccccc2[C@@H](C(=O)NCC(C)C)[C@@H]1c1ccc(CO)cc1 | 0.213
C=CCN1C(=O)[C@@]2(O[C@@H](CCn3cc([C@H](O)c4ccccc4)nn3)[C@H]([Si](C)(C)c3ccc(OC)cc3)[C@H]2C)c2cc(NC(=O)c3ccc(OC)cc3)ccc21 | 0.183
O=C(O)[C@]1(CCS(=O)(=O)c2ccccc2)N=C(c2ccc(OCCCO)cc2)O[C@@H]1c1ccccc1 | -0.402
CN(C)CCCN1C(=O)[C@@]2(Cc3ccccc31)c1ccccc1C(=O)N(Cc1ccccc1)[C@H]2c1ccc(CO)cc1 | 0.0366
COC(=O)C(CC#Cc1ccc2c(c1)[C@]1(C(=O)N2)[C@H](c2ccc(O)cc2)N2[C@H](c3ccccc3)[C@H](c3ccccc3)OC(=O)[C@H]2[C@@H]1C(N)=O)C(=O)OC | -0.841
O=C1C2C=CC(C(O)c3ccc(Br)cc3)N(Nc3ccccc3)C2C(=O)N1c1ccccc1 (centres undefined) | -0.25
O=C(O)[C@@]1(Cc2ccccc2)COC(c2ccc(OCCCO)cc2)=N1 | -0.91
COC(=O)c1ccc(OC)c(/C=C\CC(CCc2ccccc2)OC(=O)c2ccncc2)c1 (centres undefined) | 0.697
COC(=O)[C@@]1(Cc2ccc(OC)cc2)[C@H]2c3cc(C(=O)N4CCCC4)n(CCc4ccc(O)c(OC)c4)c3C[C@H]2CN1C(=O)c1ccccc1 | -1.13
C[N+](C)(C)CCCC[C@@H]1NC(=O)[C@H]2C[C@@H](C(=O)NCCCCCCN)[C@@H](c3cccc(OCCO)c3)N2C1=O | 1.27
COC(=O)[C@]1(Cc2ccccc2N=[N+]=[N-])N=C(c2ccc(OCCCO)cc2)O[C@@H]1c1ccccc1 | -0.932
CC(C)N1C(=O)c2ccccc2[C@](C)(C(=O)O)[C@@H]1c1ccc(CO)cc1 | -1.06
COc1ccc(C(=O)Nc2ccc3c(c2)[C@]2(O[C@@H](CCO)[C@H]([Si](C)(C)c4ccc(OC)cc4)[C@H]2C)C(=O)N3Cc2ccccc2)cc1 | 0.359
